Results from PubChem BioAssay (NCI).
The panel holds about 83,000 compounds, 20% with a hit somewhere; the sample as a whole holds those more often.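 Single-concentration screen, 48 h exposure, 96-well plates. Endpoint: percent growth. Below 10 = active.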 Unmarked numbers belong to inactive results. Calls of active or inactive are those of the source. *1 amine or outer side, *2 acyl side, *3 side chain or, on linkers, in order; H or OH if unused. Where a SMILES comes first, the peptide text is derived from it. Bridges are numbered along the chain shown (N, C = ends). Roman numbers before positions name the chains, in order. [ ]: non-standard residue; d: D form. Actinocin(1to9) = Cc1c2oc3c(C)ccc(C(=O)[*:2])c3nc-2c(C(=O)[*:1])c(N)c1=O; NMeV = CN[CH](C(=O)O)C(C)C; Sar = CNCC(=O)O

How the values were obtained:
Assay in all cases: NCI-60 one-dose screen, 48 h (100 = growth as untreated, 0 = no growth, -100 = all killed)
Details in all cases: 10 µM unless noted
SK-MEL-2 melanoma = system: SK-MEL-2 melanoma
EKVX NSCLC = system: EKVX NSCLC
SN12C renal = system: SN12C renal
UO-31 renal = system: UO-31 renal
ACHN renal = system: ACHN renal
CAKI-1 renal = system: CAKI-1 renal
A498 renal = system: A498 renal
CCRF-CEM leukemia = system: CCRF-CEM leukemia
MOLT-4 leukemia = system: MOLT-4 leukemia
SR leukemia = system: SR leukemia
RPMI-8226 leukemia = system: RPMI-8226 leukemia
OVCAR-8 ovarian = system: OVCAR-8 ovarian
OVCAR-5 ovarian = system: OVCAR-5 ovarian
OVCAR-4 ovarian = system: OVCAR-4 ovarian
SK-OV-3 ovarian = system: SK-OV-3 ovarian
IGROV1 ovarian = system: IGROV1 ovarian
OVCAR-3 ovarian = system: OVCAR-3 ovarian
HS 578T breast = system: HS 578T breast
NCI/ADR-RES ovarian = system: NCI/ADR-RES ovarian
TK-10 renal = system: TK-10 renal

SMILES | growth (SK-MEL-2 melanoma) | growth (EKVX NSCLC) | growth (SN12C renal) | growth (UO-31 renal) | growth (ACHN renal) | growth (CAKI-1 renal) | growth (A498 renal) | growth (CCRF-CEM leukemia) | growth (MOLT-4 leukemia) | growth (SR leukemia) | growth (RPMI-8226 leukemia) | growth (OVCAR-8 ovarian) | growth (OVCAR-5 ovarian) | growth (OVCAR-4 ovarian) | growth (SK-OV-3 ovarian) | growth (IGROV1 ovarian) | growth (OVCAR-3 ovarian) | growth (HS 578T breast) | growth (NCI/ADR-RES ovarian) | growth (TK-10 renal)
Cc1cc2cccnc2c2ncccc12 | 6.1% (active) | 40.2% | 22.4% | 27% | 18.2% | 12.6% | 23.6% | -11.8% (active) | 5.73% (active) | 6.21% (active) | 13.4% | 13% | 45.6% | 14.4% | 1.57% (active) | 29.1% | 33.8% | 61.3% | 11.2% | –
CCC(C)C1NC(=O)C(NC(=O)c2c3nc4c(C(=O)NC5C(=O)NC(C(C)CC)C(=O)N6CCCC6C(=O)N(C)CC(=O)N(C)C(C(C)C)C(=O)OC5C)ccc(C)c4oc-3c(C)c(=O)c2N)C(C)OC(=O)C(C(C)C)N(C)C(=O)CN(C)C(=O)C2CCCN2C1=O (configuration not stated) (I: TIP[Sar][NMeV] / II: TIP[Sar][NMeV]; ester I:1-I:C, II:1-II:C; linker I:N-II:N via Actinocin(1to9); configuration not given here) | -43.2% (active) | 8.25% (active) | 15.4% | -15.6% (active) | -4.88% (active) | -13.1% (active) | – | -5.99% (active) | -0.501% (active) | 5.31% (active) | -18.8% (active) | – | -76.6% (active) | -1.07% (active) | 18.2% | -32.4% (active) | 1.47% (active) | – | -42.7% (active) | 3.49% (active)
Cc1nn(CCO)c(C)c1N=[N+]([O-])c1c(C)nn(CCO)c1C | 58.1% | 23.4% | 60% | -93.6% (active) | -42.8% (active) | – | 105% | 1.91% (active) | – | – | -35% (active) | 79% | 83.6% | 13.7% | 115% | – | -88.1% (active) | 103% | 96.1% | -46.9% (active)
CCC1CCCCN1C(=S)N/N=C(\C)c1ccccn1 (configuration not stated) | -11.9% (active) | 10.9% | 7.07% (active) | -17.6% (active) | 7% (active) | 10.4% | -21.9% (active) | – | 13.3% | – | – | 9.93% (active) | 30.1% | -50.2% (active) | 8.27% (active) | 2.61% (active) | -18.9% (active) | -3.92% (active) | 5.77% (active) | 19.7%
CCC(=O)c1cc([N+](=O)[O-])c(Br)s1 | 106% | 104% | 103% | 74.7% | – | 95.8% | 87% | 1.7% (active) | 33.9% | -19.5% (active) | – | 91.4% | 99% | 109% | 95.8% | 105% | 82.4% | – | 105% | 96.6%
COc1c(C)c2c(c(O)c1C/C=C(\C)CCC(=O)O)C(=O)OC2 | 43.8% | 48.2% | 34.4% | 27.9% | – | 6.69% (active) | 61.7% | 26.1% | 25.9% | 14% | 57.8% | 11.9% | – | 44.5% | 45.2% | – | 34.4% | 72% | 31.2% | 42%
CC(CSc1n[nH]c(=S)s1)c1ccccc1 (configuration not stated) | 130% | 107% | 101% | 77.4% | 116% | 98.5% | 108% | – | 91.2% | 84.5% | 103% | 109% | 127% | 94.1% | 102% | 110% | 117% | 108% | 114% | 116%
